In PubChem BioAssay AID488890 (Southern Research Specialized Biocontainment Screening …, 2010):
Hit rate of the full screen: of about 320,000 compounds, about 1,300 (0.41%) were called active. About 3% were inconclusive and are not listed. No rule for the calls is given here. These entries were drawn from the full list. Measured potencies and affinities stand elsewhere.

Experiment: growth inhibition of non-replicating M. tuberculosis (AID 488890);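 also: plate controls were DMSO cells for no effect and high antibiotic wells for full effect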
Conditions: Mycobacterium tuberculosis non-replicating, at 25 µM, stronger effect = higher value

First: Nc1nc(SCc2ccc(Cl)cc2Cl)n[nH]1
Second: CCCc1nc(SCc2ccc(Cl)cc2Cl)n[nH]1
The inhibition of the first is lower: 1.74% for the first, 2.74% for the second.

First: Cc1cccc2nc(CNC(=O)C3CCC(=O)N(Cc4ccccc4F)C3)cn12 (stereo not drawn)
Second: Cc1nn(C(=O)CCC(=O)NCc2ccc(OC(C)C)cc2)c2ccccc12
The inhibition of the first is lower: -13.7% for the first, -4.46% for the second.

Going from `CC(C)n1c(SCC(=O)Nc2ccc(F)cc2)nnc1C1CC1` to `Cc1cc(NC(=O)CSc2nnnn2-c2ccc(C)c(C)c2)no1`, the inhibition rises from -1.85% to -1.12%.

Compared with `CN(C#N)c1nccc(-c2cccs2)n1`, `CCCOc1cc(C)c(S(=O)(=O)NCc2cccs2)cc1C` is lower in inhibition: 19% for the first, 6.87% for the second.

Compared with `COc1ccc(C(=O)NNC(=O)Nc2ccc(Cl)cc2)cc1`, `COc1ccc(N/C=C/C(=O)c2ccc(Cl)cc2)cc1` is higher in inhibition: -7.99% for the first, 45.2% for the second.

First: COc1ccc(CCNC(=O)c2ccc(Cl)cc2)cc1
Second: COc1ccc(C(=O)NCC(=O)NCC(=O)OCc2ccc(Cl)cc2)cc1
The inhibition of the first is higher: 74.1% for the first, -0.72% for the second.

First: Cc1ccc(C(=O)/C=C\NCc2ccccc2)cc1
Second: Cc1ccc(N/C=C/C(=O)c2ccc(C)cc2)cc1
The inhibition of the first is higher: 37.6% for the first, 19.2% for the second.

Going from `COC(=O)c1sc2nc(N3CCCCC3)c3c(c2c1N)CCCC3` to `O=C(CN1CCCCC1)N/N=C/c1ccc(Cl)cc1Cl`, the inhibition falls from 1.1% to -4.16%.

Going from `COC(=O)C1=C(C)OC(N)=C(C#N)C1c1ccc(OC)c(CSc2ccccn2)c1` (stereo not drawn) to `COc1ccccc1-c1cn(C(C)(C)C)nc1C`, the inhibition falls from 10.8% to -1.55%.

First: Cc1ccn2c(=O)nc(SCC(=O)N3CCCC3)nc2c1
Second: CCOc1ccc(Nc2cc(C)nc(N3CCOCC3)n2)cc1
The inhibition of the first is higher: 8.52% for the first, 4.96% for the second.

Going from `O=C1CCC(=O)N1CNc1cccnc1` to `COc1ccc(NCN2C(=O)CCC2=O)cc1`, the inhibition rises from 3.84% to 61%.

First: O=C(N/N=C/c1cc(Br)c(O)c(Br)c1)c1cccc(C(F)(F)F)c1
Second: O=C(N/N=C/c1cccc(C(F)(F)F)c1)c1ccc(O)cc1
The inhibition of the first is higher: 21% for the first, 16.8% for the second.

Going from `C[C@H](CO)N1C[C@H](C)[C@@H](CN(C)S(=O)(=O)c2cn(C)cn2)Oc2ccc(NC(=O)NC3CCCCC3)cc2C1=O` to `O=C(C1CCCN(S(=O)(=O)c2ccc(Br)cc2)C1)N1CCOCC1` (stereo not drawn), the inhibition rises from -8.37% to -4.37%.

First: Cc1ccc(S(=O)(=O)N2CCOCC2)cc1C(=O)N1CCN(c2ccc(C(F)(F)F)cn2)CC1
Second: COc1ccc(Nc2cc(C)nc(N3CCOCC3)n2)cc1
The inhibition of the first is lower: 7.63% for the first, 11.6% for the second.

First: CNc1cc(C)nc(-n2nc(C)cc2C)n1
Second: Cc1cc(NCCO)nc(-n2nc(C)cc2C)n1
The inhibition of the first is higher: 77.6% for the first, 39.2% for the second.

First: COC1(c2cc(-c3ccccc3)nc(N)n2)CCCCC1
Second: COCCn1cnc2c1c(=O)[nH]c(=O)n2Cc1ccccc1
The inhibition of the first is higher: 39.4% for the first, -2.83% for the second.

For `CC1CN(C(C)C(=O)NC(c2ccccc2)c2ccccc2)CC(C)O1` (stereo not drawn), the inhibition was -1.17%.
